# Results as given in PubChem BioAssay (EPA / NIEHS).
# Where “and” joins values, the source holds several entries; their conditions need not be identical. Equal values may be shown once. Results filed as inconclusive are left out. A structure can be active in one record and inactive in another. Calls of active or inactive are those of the source. Rule for the calls, unless noted: active = hit-call score of the fitted dose curve at least 0.9, where 1 is the maximum; inactive = score below 0.9.
# What was measured:
# [1] = target: Estrogen-related receptor gamma (Homo sapiens) (UniProt P62508); test: ATG_ERRg_TRANS: Attagene TRANS-FACTORIAL HepG2 Assay for human Estrogen-Related Receptor gamma (ERRg) (AID 2282977; active = hit-call score of the fitted dose curve at least 0.9, where 1 is the maximum;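 note: hits increase reporter signal over DMSO so potencies reflect activators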); settings: HepG2 Attagene TRANS reporter, ERRg transactivation
# Summary of the method: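 Transient HepG2 transfectants, 24 h compound exposure, GAL4-UAS reporter mRNA by RT-PCR/6-FAM labelling/capillary electrophoresis; positive direction vs DMSO.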
# [2] = target: Bile acid receptor (Homo sapiens) (UniProt Q96RI1); test: ATG_FXR_TRANS: Attagene TRANS-FACTORIAL HepG2 Assay for Farnesoid X Receptor (FXR) (AID 2282979; active = hit-call score of the fitted dose curve at least 0.9, where 1 is the maximum;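 note: hits raise reporter mRNA above DMSO so AC50 marks FXR activation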); settings: HepG2 Attagene TRANS FXR-GAL4 reporter transcription
# Summary of the method: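 After 24 h chemical treatment of transfected HepG2 cells, GAL4-UAS reporter transcripts driven by an exogenous FXR-GAL4 fusion were measured by RT-PCR and capillary electrophoresis. Increases over DMSO were fitted.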
# [3] = target: Oxysterols receptor LXR-alpha (Homo sapiens) (UniProt Q13133); test: ATG_LXRa_TRANS: Attagene TRANS-FACTORIAL HepG2 Assay for human Liver X Receptor alpha (LXRa) (AID 2282980; active = hit-call score of the fitted dose curve at least 0.9, where 1 is the maximum); settings: HepG2 Attagene TRANS reporter, LXRa transactivation
# Summary of the method: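 In this multiplexed TRANS system, compounds act on HepG2 cells carrying GAL4-UAS reporter units and a receptor-GAL4 fusion for 24 h. Induced reporter RNA is amplified, fluorescently labelled and sized by capillary electrophoresis, with DMSO as baseline.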
# [4] = target: Oxysterols receptor LXR-beta (Homo sapiens) (UniProt P55055); test: ATG_LXRb_TRANS: Attagene TRANS-FACTORIAL HepG2 Assay for human Liver X Receptor beta (LXRb) (AID 2282981; active = hit-call score of the fitted dose curve at least 0.9, where 1 is the maximum); settings: HepG2 Attagene TRANS GAL4-LXRb reporter, mRNA
# Summary of the method: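 Gain-of-signal mRNA reporter endpoint, DMSO as negative control. Transiently transfected HepG2 cells carrying the NR-Gal4 chimera and GAL4-UAS reporter units were treated 24 h; transcripts quantified by RT-PCR and capillary electrophoresis fluorescence.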
# [5] = target: Hepatocyte nuclear factor 4-alpha (Homo sapiens) (UniProt P41235); test: ATG_HNF4a_TRANS: Attagene TRANS-FACTORIAL HepG2 Assay for human Hepatocyte Nuclear Factor 4 alpha (HNF4a) (AID 2282982; active = hit-call score of the fitted dose curve at least 0.9, where 1 is the maximum); settings: HepG2 HNF4a transactivation reporter, mRNA readout
# Summary of the method: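 Gain-of-signal mRNA induction, relative to DMSO vehicle, was read after 24 h compound treatment of HepG2 cells bearing transfected GAL4-UAS reporters. Detection used RT-PCR, 6-FAM primer extension and capillary electrophoresis.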
# [6] = ATG_M_06_TRANS: Attagene TRANS-FACTORIAL HepG2 Assay for M06 Transcription Factor (Internal Marker) (AID 2282983; active = hit-call score of the fitted dose curve at least 0.9, where 1 is the maximum); settings: HepG2 Attagene TRANS M06 internal marker reporter
# Summary of the method: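 Internal-marker background readout from a multiplexed TRANS reporter system in HepG2; 24 h dosing; mRNA induction quantified by RT-PCR plus capillary electrophoresis fluorescence; DMSO as negative control and baseline.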
# [7] = ATG_M_32_TRANS: Attagene TRANS-FACTORIAL HepG2 Assay for M32 Transcription Factor (Internal Marker) (AID 2282984; active = hit-call score of the fitted dose curve at least 0.9, where 1 is the maximum;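 note: transcript level of a background control reporter unit measured by RT-PCR and capillary electrophoresis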); settings: HepG2 Attagene TRANS M32 internal marker reporter
# Summary of the method: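 Capillary electrophoresis of 6-FAM-labelled reporter fragments gives the signal; data fitted for gain over DMSO negative control. Source: HepG2 cells bearing transient multiple reporter transcription units, 24 h exposure.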
# [8] = target: Nuclear receptor subfamily 4 group A member 2 (Homo sapiens) (UniProt P43354); test: ATG_NURR1_TRANS: Attagene TRANS-FACTORIAL HepG2 Assay for human Nuclear Receptor Related Protein 1 (NURR1) (AID 2282985; active = hit-call score of the fitted dose curve at least 0.9, where 1 is the maximum); settings: HepG2 Attagene TRANS reporter, mRNA readout
# Summary of the method: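 HepG2 / transient MRTU transfection / 24 h compound exposure / RT-PCR + CE fluorescence of reporter mRNA / gain-of-signal vs DMSO.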
# [9] = target: Transcriptional activator Myb (Homo sapiens) (UniProt P10242); test: ATG_Myb_CIS: Attagene CIS-FACTORIAL HepG2 Assay for human Myeloblastosis (Myb) Proto-Oncogene Transcription Factor (AID 2282986); settings: HepG2 Attagene CIS-FACTORIAL Myb reporter transcription; actives raise or lower the signal
# Summary of the method: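 HepG2, transient MRTU transfection (cis-element promoters, endogenous TF activity), 24 h compound exposure. Readout: reporter mRNA via RT-PCR, 6-FAM labeling, HpaI digest, capillary electrophoresis. Gain/loss fit vs DMSO.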
# [10] = target: Nuclear respiratory factor 1 (Homo sapiens) (UniProt Q16656); test: ATG_NRF1_CIS: Attagene CIS-FACTORIAL HepG2 Assay for human Nuclear Respiratory Factor 1 (NRF1) Orphan Gene (AID 2282987); settings: HepG2 NRF1 cis-element reporter, Attagene multiplex; actives raise or lower the signal
# Summary of the method: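 Endogenous NRF1-driven reporter transcription measured in transiently transfected human HepG2 liver cells. Readout: reporter mRNA by RT-PCR and capillary electrophoresis with fluorescence detection, 24 h post-dosing. Gain or loss of signal fitted relative to DMSO baseline.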
# [11] = ATG_NFI_CIS: Attagene CIS-FACTORIAL HepG2 Assay for human Nuclear Factor I (NFI) (AID 2282989); settings: HepG2 cis-regulatory reporter, NFI response element transcription; actives raise or lower the signal
# Summary of the method: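 Transfected HepG2 liver cells, exposed 24 h, supplied total RNA for oligo(dT) reverse transcription and reporter-specific PCR. Labelled, HpaI-cut fragments were sized by capillary electrophoresis; DMSO set the baseline for bidirectional fitting.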
# [12] = target: Myc proto-oncogene protein (Homo sapiens) (UniProt P01106); test: ATG_Myc_CIS: Attagene CIS-FACTORIAL HepG2 Assay for human Myelocytomatosis (Myc) Proto-Oncogene Transcription Factor (AID 2282990); settings: HepG2, Attagene cis-reporter transcription factor activity; actives raise or lower the signal
# Summary of the method: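 Transiently transfected HepG2 cells bearing cis-promoter reporter units for endogenous transcription factors; 24 h exposure. Reporter mRNA measured by RT-PCR, 6-FAM primer extension, HpaI cut and capillary electrophoresis; bidirectional fit relative to DMSO.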
# [13] = ATG_NRF2_ARE_CIS: Attagene CIS-FACTORIAL HepG2 Assay for human Nuclear Factor Erythroid 2 Related Factor 2 (NFR2) response to Antioxidant Response Elements (ARE) (AID 2282992); settings: HepG2 Attagene ARE/NRF2 reporter, transcription factor activity; actives raise or lower the signal
# Summary of the method: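 HepG2 cells transiently transfected with multiplexed cis-element reporter constructs, 24 h after chemical dosing; reporter mRNA quantified by RT-PCR, fluorescent primer extension, HpaI digestion and capillary electrophoresis. Bidirectional fit relative to DMSO.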
# [14] = ATG_Oct_MLP_CIS: Attagene CIS-FACTORIAL HepG2 Assay for human Octamer-Binding Transcription Factor (Oct) (AID 2282993); settings: HepG2 Attagene cis-factorial Oct reporter, mRNA; actives raise or lower the signal
# Summary of the method: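 Using HepG2 cells bearing transfected cis-reporter constructs, mRNA induction was read after 24 h by fluorescent RT-PCR and capillary electrophoresis, with DMSO defining baseline for gain- or loss-of-signal fits.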
# [15] = target: Cellular tumor antigen p53 (Homo sapiens) (UniProt P04637); test: ATG_p53_CIS: Attagene CIS-FACTORIAL HepG2 Assay for human p53 Transcription Factor (AID 2282994); settings: HepG2 p53 cis-element reporter, Attagene mRNA; actives raise or lower the signal
# Summary of the method: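 HepG2 cells transiently transfected with cis-regulated multiple reporter transcription units, dosed 24 h. Reporter mRNA measured by RT-PCR, 6-FAM primer extension, HpaI digestion and capillary electrophoresis; bidirectional fit relative to DMSO.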
# [16] = BSK_3C_TissueFactor: BioMAP Diversity Plus: 3C Assay for Tissue Factor Biomarker Activity (AID 2282997); settings: BioMAP 3C HUVEC, tissue factor biomarker readout; actives raise or lower the signal
# Summary of the method: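 Endothelial monolayers (human umbilical vein, primary) are dosed, incubated 24 h, and assayed for Tissue Factor by ELISA; DMSO serves as negative control for bidirectional fitting.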
# [17] = BSK_3C_uPAR: BioMAP Diversity Plus: 3C Assay for Urokinase-type plasminogen activator receptor (uPAR) Biomarker Activity (AID 2282998); settings: BioMAP 3C HUVEC, uPAR biomarker ELISA; actives raise or lower the signal
# Summary of the method: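 In this endothelial cell-based assay, human umbilical vein primary cells were treated with chemicals and harvested at 24 h. uPAR was quantified using ELISA, with gains or losses fitted relative to DMSO controls.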
# [18] = BSK_3C_VCAM1: BioMAP Diversity Plus: 3C Assay for Vascular cell adhesion molecule 1 (VCAM1) Biomarker Activity (AID 2282999); settings: BioMAP 3C HUVEC, VCAM1 ELISA, cytokine-stimulated; actives raise or lower the signal
# Summary of the method: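 Human umbilical vein endothelial cells (3C system), biomarker read by ELISA 24 h after dosing; bidirectional fit against DMSO baseline. Cytotoxicity tracked by SRB total-protein staining in parallel cultures at biomarker time.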
# [19] = target: Glucocorticoid receptor (Homo sapiens) (UniProt P04150); test: ATG_GR_TRANS: Attagene TRANS-FACTORIAL HepG2 Assay for human Glucocorticoid Receptor (GR) (AID 2282978; active = hit-call score of the fitted dose curve at least 0.9, where 1 is the maximum;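 note: activators score as hits since higher reporter transcript over DMSO is fitted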); settings: HepG2 Attagene TRANS GR reporter, mRNA transcription
# Summary of the method: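 Transient MRTU transfection of HepG2 (GAL4-UAS reporters, exogenous NR-GAL4 chimeras), 24 h dosing. Readout: reporter transcript via RT-PCR + capillary electrophoresis fluorescence. Positive direction vs DMSO baseline.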
# [20] = ATG_NF_kB_CIS: Attagene CIS-FACTORIAL HepG2 Assay for human Nuclear Factor Kappa B (NF-kB) (AID 2282991); settings: HepG2 Attagene cis-factorial NF-kB reporter mRNA; actives raise or lower the signal
# Summary of the method: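 Read-out: reporter transcript levels quantified by RT-PCR plus capillary electrophoresis of 6-FAM-labelled, HpaI-cut fragments. Transfected HepG2 cells, 24 h compound exposure, endogenous NF-kB-driven cis element; gain or loss scored versus DMSO.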
# Chain of Bile acid receptor (Homo sapiens) (Q96RI1 whole entry, looked up, the tested form may be a part): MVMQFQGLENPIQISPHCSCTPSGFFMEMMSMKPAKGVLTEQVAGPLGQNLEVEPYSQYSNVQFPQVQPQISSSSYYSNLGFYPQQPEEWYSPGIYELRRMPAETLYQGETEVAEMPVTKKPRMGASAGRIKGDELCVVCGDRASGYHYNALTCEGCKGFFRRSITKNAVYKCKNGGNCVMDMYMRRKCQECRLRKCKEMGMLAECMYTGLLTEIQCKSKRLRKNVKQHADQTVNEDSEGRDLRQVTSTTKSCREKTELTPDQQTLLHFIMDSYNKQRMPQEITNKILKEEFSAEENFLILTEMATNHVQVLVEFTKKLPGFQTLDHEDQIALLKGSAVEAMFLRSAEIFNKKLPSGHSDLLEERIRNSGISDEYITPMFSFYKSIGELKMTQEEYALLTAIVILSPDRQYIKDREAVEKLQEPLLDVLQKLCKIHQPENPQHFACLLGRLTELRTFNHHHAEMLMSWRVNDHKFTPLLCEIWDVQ
# Chain of Nuclear receptor subfamily 4 group A member 2 (Homo sapiens) (P43354 whole entry, looked up): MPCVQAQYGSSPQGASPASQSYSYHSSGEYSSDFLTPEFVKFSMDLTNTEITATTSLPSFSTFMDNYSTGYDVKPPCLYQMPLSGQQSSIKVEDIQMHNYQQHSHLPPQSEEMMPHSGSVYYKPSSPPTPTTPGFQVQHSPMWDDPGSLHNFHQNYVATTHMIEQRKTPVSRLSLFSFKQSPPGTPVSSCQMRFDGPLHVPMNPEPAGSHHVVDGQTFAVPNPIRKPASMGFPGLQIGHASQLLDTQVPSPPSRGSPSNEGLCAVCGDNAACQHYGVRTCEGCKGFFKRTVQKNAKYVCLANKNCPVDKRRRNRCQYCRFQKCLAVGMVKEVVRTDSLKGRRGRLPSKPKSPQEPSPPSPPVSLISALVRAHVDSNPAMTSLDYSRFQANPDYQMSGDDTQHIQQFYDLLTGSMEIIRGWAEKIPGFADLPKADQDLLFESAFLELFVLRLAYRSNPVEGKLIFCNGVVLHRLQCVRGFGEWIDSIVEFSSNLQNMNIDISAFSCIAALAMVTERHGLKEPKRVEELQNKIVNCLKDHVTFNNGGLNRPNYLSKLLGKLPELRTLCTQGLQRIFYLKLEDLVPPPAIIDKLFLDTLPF
# Chain of Cellular tumor antigen p53 (Homo sapiens) (P04637 whole entry, looked up): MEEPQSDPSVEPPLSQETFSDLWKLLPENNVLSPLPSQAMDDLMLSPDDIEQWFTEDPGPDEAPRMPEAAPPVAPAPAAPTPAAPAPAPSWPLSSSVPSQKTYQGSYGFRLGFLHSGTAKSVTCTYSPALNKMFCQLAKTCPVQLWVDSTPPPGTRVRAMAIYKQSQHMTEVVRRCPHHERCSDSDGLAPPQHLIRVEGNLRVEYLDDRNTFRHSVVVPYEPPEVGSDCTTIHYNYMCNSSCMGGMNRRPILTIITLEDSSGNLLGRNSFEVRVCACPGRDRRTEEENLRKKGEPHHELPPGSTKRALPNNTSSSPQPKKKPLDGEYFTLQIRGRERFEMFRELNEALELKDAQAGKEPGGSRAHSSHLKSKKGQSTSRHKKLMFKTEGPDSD
# Chain of Oxysterols receptor LXR-beta (Homo sapiens) (P55055 whole entry, looked up, the tested form may be a part): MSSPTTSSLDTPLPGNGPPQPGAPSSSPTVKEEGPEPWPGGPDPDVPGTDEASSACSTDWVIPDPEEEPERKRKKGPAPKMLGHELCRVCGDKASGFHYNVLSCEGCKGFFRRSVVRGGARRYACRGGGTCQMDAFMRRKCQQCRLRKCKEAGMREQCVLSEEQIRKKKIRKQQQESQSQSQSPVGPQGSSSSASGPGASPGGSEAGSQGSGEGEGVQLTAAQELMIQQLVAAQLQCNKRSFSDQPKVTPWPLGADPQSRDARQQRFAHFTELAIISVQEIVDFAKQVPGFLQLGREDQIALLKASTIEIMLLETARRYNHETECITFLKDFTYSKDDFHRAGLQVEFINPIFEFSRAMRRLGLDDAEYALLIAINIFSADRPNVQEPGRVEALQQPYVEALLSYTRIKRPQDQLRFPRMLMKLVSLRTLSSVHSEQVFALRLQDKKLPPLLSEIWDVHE
# Chain of Nuclear respiratory factor 1 (Homo sapiens) (Q16656 whole entry, looked up): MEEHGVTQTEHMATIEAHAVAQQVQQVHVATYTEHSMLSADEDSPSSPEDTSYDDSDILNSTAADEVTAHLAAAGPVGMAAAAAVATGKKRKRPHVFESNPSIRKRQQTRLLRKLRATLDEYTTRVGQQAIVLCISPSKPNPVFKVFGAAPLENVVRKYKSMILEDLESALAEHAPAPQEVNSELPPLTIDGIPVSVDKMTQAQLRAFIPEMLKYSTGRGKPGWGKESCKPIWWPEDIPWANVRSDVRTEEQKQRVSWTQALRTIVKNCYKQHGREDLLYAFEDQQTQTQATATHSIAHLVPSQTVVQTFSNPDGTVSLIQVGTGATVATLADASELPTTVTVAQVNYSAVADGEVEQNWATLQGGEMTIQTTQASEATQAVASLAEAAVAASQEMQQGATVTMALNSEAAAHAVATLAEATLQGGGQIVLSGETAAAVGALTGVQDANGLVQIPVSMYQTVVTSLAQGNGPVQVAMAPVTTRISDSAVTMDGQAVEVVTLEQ
# Chain of Myc proto-oncogene protein (Homo sapiens) (P01106 whole entry, looked up): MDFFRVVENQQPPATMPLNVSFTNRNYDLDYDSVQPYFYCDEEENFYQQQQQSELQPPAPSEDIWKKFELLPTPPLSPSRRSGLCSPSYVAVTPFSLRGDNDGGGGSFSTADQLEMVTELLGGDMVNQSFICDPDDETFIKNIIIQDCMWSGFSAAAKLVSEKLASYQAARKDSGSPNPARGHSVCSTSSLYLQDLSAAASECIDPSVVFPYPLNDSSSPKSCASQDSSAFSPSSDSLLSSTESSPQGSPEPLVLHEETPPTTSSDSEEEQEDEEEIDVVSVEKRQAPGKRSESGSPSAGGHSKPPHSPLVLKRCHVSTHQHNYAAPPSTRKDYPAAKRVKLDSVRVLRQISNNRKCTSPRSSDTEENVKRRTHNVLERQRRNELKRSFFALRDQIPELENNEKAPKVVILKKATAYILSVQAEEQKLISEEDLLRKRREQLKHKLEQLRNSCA
# Chain of Hepatocyte nuclear factor 4-alpha (Homo sapiens) (P41235 whole entry, looked up, the tested form may be a part): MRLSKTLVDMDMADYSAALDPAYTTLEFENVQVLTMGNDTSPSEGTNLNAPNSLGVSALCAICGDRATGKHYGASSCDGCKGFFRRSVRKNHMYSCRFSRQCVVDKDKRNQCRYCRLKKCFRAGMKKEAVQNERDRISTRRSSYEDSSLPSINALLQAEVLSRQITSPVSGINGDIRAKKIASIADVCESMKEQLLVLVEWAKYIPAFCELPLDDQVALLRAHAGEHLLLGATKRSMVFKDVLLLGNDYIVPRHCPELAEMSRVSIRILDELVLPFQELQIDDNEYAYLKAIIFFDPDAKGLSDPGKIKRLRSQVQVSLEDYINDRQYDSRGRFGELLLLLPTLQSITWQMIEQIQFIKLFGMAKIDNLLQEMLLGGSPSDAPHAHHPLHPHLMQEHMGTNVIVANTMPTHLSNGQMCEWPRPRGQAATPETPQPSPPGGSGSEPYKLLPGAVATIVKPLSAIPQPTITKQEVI
# Chain of Transcriptional activator Myb (Homo sapiens) (P10242 whole entry, looked up): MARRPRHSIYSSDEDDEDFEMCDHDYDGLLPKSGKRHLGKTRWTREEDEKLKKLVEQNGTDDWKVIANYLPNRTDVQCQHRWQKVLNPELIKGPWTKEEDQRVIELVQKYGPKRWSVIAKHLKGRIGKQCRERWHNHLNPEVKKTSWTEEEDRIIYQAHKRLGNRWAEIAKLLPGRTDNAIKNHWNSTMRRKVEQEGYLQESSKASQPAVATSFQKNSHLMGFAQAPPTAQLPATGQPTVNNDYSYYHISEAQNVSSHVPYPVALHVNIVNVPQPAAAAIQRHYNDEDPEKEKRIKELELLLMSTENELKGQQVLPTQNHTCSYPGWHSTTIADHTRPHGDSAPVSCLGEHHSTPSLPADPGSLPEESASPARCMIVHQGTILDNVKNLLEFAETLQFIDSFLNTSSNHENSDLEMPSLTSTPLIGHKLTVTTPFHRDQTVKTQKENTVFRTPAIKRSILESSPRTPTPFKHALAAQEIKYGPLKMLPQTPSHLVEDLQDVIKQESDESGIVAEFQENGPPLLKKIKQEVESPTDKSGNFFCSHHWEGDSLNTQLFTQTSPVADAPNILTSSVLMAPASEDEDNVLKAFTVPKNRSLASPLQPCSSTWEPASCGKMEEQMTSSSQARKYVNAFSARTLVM
# Chain of Glucocorticoid receptor (Homo sapiens) (P04150 whole entry, looked up, the tested form may be a part): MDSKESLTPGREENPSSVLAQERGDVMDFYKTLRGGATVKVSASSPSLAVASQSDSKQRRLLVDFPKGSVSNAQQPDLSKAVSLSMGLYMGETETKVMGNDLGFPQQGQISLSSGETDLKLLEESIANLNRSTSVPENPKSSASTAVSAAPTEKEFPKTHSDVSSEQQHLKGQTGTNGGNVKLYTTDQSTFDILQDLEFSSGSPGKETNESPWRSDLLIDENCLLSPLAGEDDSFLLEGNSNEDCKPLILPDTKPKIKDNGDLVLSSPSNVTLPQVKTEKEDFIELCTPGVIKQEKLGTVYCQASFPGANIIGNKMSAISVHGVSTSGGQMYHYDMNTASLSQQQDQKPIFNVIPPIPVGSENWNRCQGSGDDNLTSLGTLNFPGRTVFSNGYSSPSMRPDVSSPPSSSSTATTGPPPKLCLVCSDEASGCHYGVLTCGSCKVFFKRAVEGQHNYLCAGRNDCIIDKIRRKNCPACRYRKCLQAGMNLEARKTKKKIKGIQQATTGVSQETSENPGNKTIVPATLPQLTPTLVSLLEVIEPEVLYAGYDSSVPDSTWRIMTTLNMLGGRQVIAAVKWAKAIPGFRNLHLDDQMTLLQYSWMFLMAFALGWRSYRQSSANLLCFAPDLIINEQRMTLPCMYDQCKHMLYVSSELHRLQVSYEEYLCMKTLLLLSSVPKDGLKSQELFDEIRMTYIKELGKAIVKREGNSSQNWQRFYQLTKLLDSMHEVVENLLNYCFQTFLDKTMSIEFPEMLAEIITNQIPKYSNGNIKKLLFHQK
smiles,measurement,setting,value
C[C@]12CCC(=O)C=C1CC[C@@H]1[C@@H]2CC[C@]2(C)C(=O)CC[C@@H]12,outcome,[1],inactive
same,outcome,[2],inactive
same,outcome,[3],inactive
same,outcome,[4],inactive
same,outcome,[5],inactive
same,outcome,[6],inactive
same,outcome,[7],inactive
same,outcome,[8],inactive
same,outcome,[9],inactive
same,outcome,[10],inactive
same,outcome,[11],inactive
same,outcome,[12],inactive
same,outcome,[13],inactive
same,outcome,[14],inactive
same,outcome,[15],inactive
same,outcome,[16],inactive
same,outcome,[17],inactive
same,outcome,[18],inactive
CCC(=O)O[C@H]1CC[C@H]2[C@@H]3CCC4=CC(=O)CC[C@]4(C)[C@H]3CC[C@]12C,outcome,[19],inactive
same,AC50,[3],25.3 µM (active)
same,outcome,[3],inactive
same,AC50,[4],3.11 µM (active) and 25.7 µM (active)
same,outcome,[4],inactive
same,outcome,[5],inactive
same,outcome,[6],inactive
same,outcome,[7],inactive
same,outcome,[8],inactive
same,AC50,[9],164 µM (active)
same,outcome,[9],inactive
same,AC50,[10],122 µM (active)
same,outcome,[10],inactive
same,outcome,[11],inactive
same,AC50,[12],165 µM (active) and 163 µM (active)
same,outcome,[12],inactive
same,outcome,[20],inactive
same,AC50,[13],158 µM (active) [middle of 4 runs]
same,AC50,[14],186 µM (active) and 73.4 µM (active) and 100 µM (active)
same,outcome,[14],inactive
same,AC50,[15],100 µM (active)
same,outcome,[15],inactive
same,AC50,[16],31.4 µM (active)
same,AC50,[17],24.9 µM (active)
same,AC50,[18],35.6 µM (active)
